Sampled rows, rich in hits. Any-hit rate of the full collection: about 3.4%.
ANO1 block: inhibitors of mouse TMEM16A calcium-activated chloride channel | Q8BHY3 | HEK293 TMEM16A/YFP iodide influx fluorescence, ionomycin | normalized B-score (activity score, 25-100; higher = stronger inhibition) at 10 µM | 1.2% of 310,000 active;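 active = ratio plate-corrected score three or more library SD toward inhibition, starting fluorescence score within five deviations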;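 note: score derived from kinetic fluorescence span divided by baseline fluorescence per well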
Target sequence (Q8BHY3 whole entry, looked up): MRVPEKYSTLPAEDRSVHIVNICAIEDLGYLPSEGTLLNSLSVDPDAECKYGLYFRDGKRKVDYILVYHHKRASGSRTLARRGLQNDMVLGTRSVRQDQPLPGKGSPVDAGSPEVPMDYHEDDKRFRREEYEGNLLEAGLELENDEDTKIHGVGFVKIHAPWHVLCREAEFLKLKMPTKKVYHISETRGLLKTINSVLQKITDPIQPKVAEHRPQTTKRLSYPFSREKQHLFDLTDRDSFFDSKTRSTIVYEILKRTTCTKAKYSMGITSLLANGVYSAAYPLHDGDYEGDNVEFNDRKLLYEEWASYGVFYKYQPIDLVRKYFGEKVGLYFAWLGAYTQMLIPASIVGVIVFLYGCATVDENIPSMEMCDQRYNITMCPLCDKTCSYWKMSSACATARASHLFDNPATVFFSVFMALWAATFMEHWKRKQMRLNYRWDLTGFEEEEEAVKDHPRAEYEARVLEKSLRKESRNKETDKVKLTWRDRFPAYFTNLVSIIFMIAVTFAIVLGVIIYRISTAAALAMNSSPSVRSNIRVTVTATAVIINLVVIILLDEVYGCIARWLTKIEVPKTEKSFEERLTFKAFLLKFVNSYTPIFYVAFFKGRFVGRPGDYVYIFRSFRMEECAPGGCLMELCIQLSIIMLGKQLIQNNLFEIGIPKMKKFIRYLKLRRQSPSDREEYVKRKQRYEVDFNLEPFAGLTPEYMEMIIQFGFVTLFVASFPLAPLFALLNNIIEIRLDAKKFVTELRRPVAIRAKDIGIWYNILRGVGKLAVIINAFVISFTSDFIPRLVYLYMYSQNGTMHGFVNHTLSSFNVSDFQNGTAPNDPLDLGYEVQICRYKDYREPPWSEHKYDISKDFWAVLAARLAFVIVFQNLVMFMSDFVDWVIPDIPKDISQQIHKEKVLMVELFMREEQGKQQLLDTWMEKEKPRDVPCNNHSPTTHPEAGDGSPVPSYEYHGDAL
MEKK3 PB1 HTS: MEKK3-MEK5 PB1 interaction, increase or decrease. Q99759. bead-based flow cytometry, Alexa488-MEK5 binding to MEKK3; actives lie on both sides; 0 = blocked by unlabeled MEK5, 100 = vehicle. binding response (% of control), % at 10 µM. 1.4% of 290,000 active. AID 1529;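 active = binding response more than 3 SD above or below the average of its plate-row segment, actives on both sides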;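 note: Alexa488 bead fluorescence after subtracting the streptavidin-only scavenger bead signal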
MEKK2 WT-MEK5: raises or lowers MEK5 binding to wildtype human MEKK2 PB1 domain; Q9Y2U5; bead flow cytometry, Alexa488-MEK5 binding to MEKK2 WT; actives lie on both sides; binding response (% of control), % at 10 µM; 1.1% of 290,000 active; AID 1531; in the data active = binding response below about 67% or above about 130%
NTR1 ag: NTR1 (human) agonism | P30989 | NTR1-U2OS beta-arrestin-GFP spot imaging, agonist mode | activation, % at 20 µM | 0.17% of 330,000 active;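 active = activation at or above 40% of the spot to cytoplasm intensity ratio, with at least 20 cells analyzed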
MEKK2mut PB1 HTS: signal of MEK5 binding to mutant human MEKK2 PB1 domain | 0.35% of 290,000 active | bead flow cytometry, Alexa488-MEK5 binding to MEKK2 mutant | percent response, % at 10 µM; in the data active = percent response above about 24%, passing the limit was not always enough
TMEM16A act: activates or potentiates the mouse TMEM16A chloride channel; Q8BHY3; HEK293 TMEM16A/YFP-H148Q/I152L, iodide quench fluorescence; hits give low values; B-score at 10 µM; 0.3% of 340,000 active; AID 623877;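 active = fluorescence-ratio B-score plate-corrected deviation score at least 3 library SD below zero, with starting fluorescence score within 5 deviations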;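 note: channel opened by trigger with iodide after compound preincubation; score built on the fluorescence ratio of max minus min over baseline; more negative score means more quench and so TMEM16A activation or potentiation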
Numbers stand for hits; [ ] = dose if it differs, or a comment.

Results for O=[N+]([O-])c1ccc(/C=C/c2ccncc2)cc1 ?
ANO1 block: inactive; MEKK3 PB1 HTS: inactive; MEKK2 WT-MEK5: -2.0[inhibitor]; MEKK2mut PB1 HTS: inactive

How did CC1CCN(CC(=O)Nc2cccc([N+](=O)[O-])c2)CC1 do in these assays?
ANO1 block: 25; MEKK3 PB1 HTS: inactive; MEKK2 WT-MEK5: inactive; NTR1 ag: inactive; MEKK2mut PB1 HTS: inactive; TMEM16A act: inactive

How did CC(C)=CCc1c(O)cc2c(=O)c3ccc(O)cc3oc2c1O do in these assays?
ANO1 block: inactive; MEKK3 PB1 HTS: inactive; MEKK2 WT-MEK5: inactive; NTR1 ag: inactive; MEKK2mut PB1 HTS: inactive; TMEM16A act: -7.03

How did Cc1ccc(-n2c(C)cc(C(=O)COC(=O)C3=NNC(=O)CC3)c2C)cc1 do in these assays?
ANO1 block: inactive; MEKK3 PB1 HTS: inactive; MEKK2 WT-MEK5: inactive; NTR1 ag: inactive; MEKK2mut PB1 HTS: inactive; TMEM16A act: inactive

What do the screens show for `O=Cc1c(C(=O)O)n(CC(=O)O)c2ccccc12`?
ANO1 block: inactive; MEKK3 PB1 HTS: 134; MEKK2 WT-MEK5: inactive; NTR1 ag: inactive; MEKK2mut PB1 HTS: inactive; TMEM16A act: inactive

How did CCN(CC)CCCNc1ccc(-c2nnc(-c3ccc(OCC(C)C)cc3)o2)cn1 do in these assays?
ANO1 block: inactive; MEKK3 PB1 HTS: inactive; MEKK2 WT-MEK5: 165.0; NTR1 ag: inactive; MEKK2mut PB1 HTS: 36.0; TMEM16A act: -5.64

Results for O=C(N/N=C\c1cccc(Cl)c1)c1n[nH]c2c1CCCC2 ?
ANO1 block: inactive; MEKK3 PB1 HTS: inactive; MEKK2 WT-MEK5: inactive; NTR1 ag: inactive; MEKK2mut PB1 HTS: inactive; TMEM16A act: inactive

How did COc1cc(SC#N)ccc1N=Cc1c(C)[nH]n(-c2ccc(C)c(C)c2)c1=O do in these assays?
ANO1 block: inactive; MEKK3 PB1 HTS: inactive; MEKK2 WT-MEK5: inactive; NTR1 ag: inactive; MEKK2mut PB1 HTS: inactive; TMEM16A act: -13

Results for Cc1ccc(N2C(=O)CC(Sc3ncn[nH]3)C2=O)cc1C (centres undefined) ?
ANO1 block: inactive; MEKK3 PB1 HTS: inactive; MEKK2 WT-MEK5: inactive; NTR1 ag: inactive; MEKK2mut PB1 HTS: inactive; TMEM16A act: inactive

What do the screens show for `O=[N+]([O-])c1ccccc1CSc1ccccn1`?
ANO1 block: inactive; MEKK3 PB1 HTS: inactive; MEKK2 WT-MEK5: inactive; NTR1 ag: inactive; MEKK2mut PB1 HTS: inactive; TMEM16A act: inactive

Results for Cc1onc(-c2ccccc2)c1C(=O)Nc1sc2c(c1C#N)CCC2 ?
ANO1 block: inactive; MEKK3 PB1 HTS: inactive; MEKK2 WT-MEK5: inactive; NTR1 ag: inactive; MEKK2mut PB1 HTS: inactive; TMEM16A act: inactive

How did COc1ccc(C2C3=C(CC(C)(C)CC3=O)Oc3ncn(CC(C)C)c(=N)c32)cc1 (centres undefined) do in these assays?
ANO1 block: inactive; MEKK3 PB1 HTS: inactive; MEKK2 WT-MEK5: inactive; NTR1 ag: inactive; MEKK2mut PB1 HTS: inactive; TMEM16A act: inactive

How did Cc1ccc(CNC(=O)COC(=O)COc2ccc(C#N)cc2)cc1 do in these assays?
NTR1 ag: inactive; TMEM16A act: inactive

What do the screens show for `CCc1ccccc1NC(=S)N1CCN(c2cccc(OC)c2)CC1`?
ANO1 block: inactive; MEKK3 PB1 HTS: inactive; MEKK2 WT-MEK5: inactive; NTR1 ag: inactive; MEKK2mut PB1 HTS: inactive; TMEM16A act: inactive

Results for C=CCOc1ccc(CNn2nnnc2N)cc1 ?
ANO1 block: inactive; NTR1 ag: inactive; TMEM16A act: -14

How did Cc1cc(C)cc(-n2ncc3c2CCCC3NC(=O)c2cc(C)n(C)n2)c1 (centres undefined) do in these assays?
ANO1 block: inactive; MEKK3 PB1 HTS: inactive; MEKK2 WT-MEK5: inactive; NTR1 ag: inactive; MEKK2mut PB1 HTS: inactive; TMEM16A act: inactive

What do the screens show for `CCOC(=O)c1c(CC(C)C)csc1NC(=O)C(C)C`?
ANO1 block: 25; MEKK3 PB1 HTS: inactive; MEKK2 WT-MEK5: inactive; NTR1 ag: inactive; MEKK2mut PB1 HTS: inactive; TMEM16A act: inactive

How did COC(=O)c1c[nH]c(=S)n1Cc1ccccc1 do in these assays?
TMEM16A act: -5.4

Results for COc1ccc(-n2cc(CNCC3CCOCC3)c(-c3cccc(F)c3)n2)cc1 ?
ANO1 block: inactive; MEKK3 PB1 HTS: inactive; MEKK2 WT-MEK5: inactive; NTR1 ag: inactive; MEKK2mut PB1 HTS: inactive; TMEM16A act: inactive

What do the screens show for `CCOc1ccc(/C=C/C2=Cc3c(sc(NC(=O)CSc4n[nH]c(N)n4)c3C#N)C(C)(C)C2)cc1`?
ANO1 block: inactive; MEKK3 PB1 HTS: inactive; MEKK2 WT-MEK5: 31; NTR1 ag: inactive; MEKK2mut PB1 HTS: inactive; TMEM16A act: inactive

What do the screens show for `Cc1ncc(CN2CCCC(C(=O)Nc3ccc(-n4ccnc4C)cc3)C2)cn1` (centres undefined)?
ANO1 block: inactive; MEKK3 PB1 HTS: inactive; MEKK2 WT-MEK5: inactive; NTR1 ag: inactive; MEKK2mut PB1 HTS: inactive; TMEM16A act: inactive

What do the screens show for `CN(C)c1nc(Oc2ccc(/C=N/O)cc2)nc(N(C)C)n1`?
ANO1 block: inactive; MEKK3 PB1 HTS: inactive; MEKK2 WT-MEK5: inactive; NTR1 ag: inactive; MEKK2mut PB1 HTS: inactive; TMEM16A act: inactive

How did Cc1nn(-c2ccccc2)c(Cl)c1/C=N/NC(=O)c1ccccc1NS(=O)(=O)c1cccs1 do in these assays?
ANO1 block: 100; MEKK3 PB1 HTS: inactive; MEKK2 WT-MEK5: inactive; NTR1 ag: inactive; MEKK2mut PB1 HTS: inactive; TMEM16A act: inactive

Results for Cc1cc(C)c(N2CCN(S(=O)(=O)N3CCCCCC3)CC2)c(C)c1 ?
ANO1 block: 25; MEKK3 PB1 HTS: inactive; MEKK2 WT-MEK5: inactive; NTR1 ag: inactive; MEKK2mut PB1 HTS: inactive; TMEM16A act: -21.6

Results for O=C(CSc1nnc(CNC(=O)c2ccco2)o1)Nc1nc2ccccc2s1 ?
ANO1 block: inactive; MEKK3 PB1 HTS: inactive; MEKK2 WT-MEK5: inactive; NTR1 ag: inactive; MEKK2mut PB1 HTS: inactive; TMEM16A act: inactive

What do the screens show for `CCCc1cc(C(=O)OC)c(NC(=O)CCC(=O)O)s1`?
ANO1 block: inactive; MEKK3 PB1 HTS: inactive; MEKK2 WT-MEK5: inactive; NTR1 ag: inactive; MEKK2mut PB1 HTS: inactive; TMEM16A act: inactive

How did CCOC(=O)CSc1[nH]c2cc(OC)ccc2c1[N+](=O)[O-] do in these assays?
ANO1 block: inactive; MEKK3 PB1 HTS: inactive; MEKK2 WT-MEK5: inactive; NTR1 ag: inactive; MEKK2mut PB1 HTS: inactive; TMEM16A act: inactive

Results for C=CCC1(CC=C)CCCN1C(=O)c1cc(COc2cncc(Cl)c2)on1 ?
ANO1 block: 25; MEKK3 PB1 HTS: inactive; MEKK2 WT-MEK5: inactive; NTR1 ag: inactive; MEKK2mut PB1 HTS: inactive; TMEM16A act: inactive

From PubChem BioAssay
